Records with an inconclusive call do not appear. Active and inactive are the calls of the source. Unless noted, calls follow the shape of the dose curve; as a rule, active = well fitted curve in the direction sought with a large enough effect in the repeat runs; inconclusive = weak or mixed curves; inactive = no such curve, though single readings can be large; an effect the other way counts as inactive or inconclusive.
Assays:
[1] = qHTS assay to identify aromatase inhibitors - cell viability counter screen (AID 743084);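 also: cells stimulated with testosterone during compound exposure; nearly all actives have a fitted effect of over 55% in size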; also: potency is read from the fitted curve at half-maximal effect
[2] = qHTS assay to identify small molecule that activate the aryl hydrocarbon receptor (AhR) signaling pathway - cell viability counter screen (AID 743086); also: nearly all actives have a fitted effect of over 45% in size; also: potency is read from the fitted curve at half-maximal effect;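 as to viability change, negative = cytotoxic: HepG2 liver cells carrying the AhR DRE luciferase reporter; series mostly up to about 70 µM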
In short: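 HepG2-AhR-luc (HG2L7.5c1) cells, 4000/well, treated 24 h at 37 C with compound; viability measured as CellTiter-Fluor fluorescence after 30 min in the same wells as the luciferase read.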

[3] = target: Peroxisome proliferator-activated receptor gamma (Homo sapiens) (UniProt P37231); assay: qHTS assay to identify small molecule antagonists of the peroxisome proliferator-activated receptor gamma (PPARg) signaling pathway (AID 743191; calls by dose curve; also: series mostly up to about 63 µM; nearly all actives have a fitted effect of over 30% in size)
Chain of Peroxisome proliferator-activated receptor gamma (Homo sapiens) (P37231 whole entry, looked up): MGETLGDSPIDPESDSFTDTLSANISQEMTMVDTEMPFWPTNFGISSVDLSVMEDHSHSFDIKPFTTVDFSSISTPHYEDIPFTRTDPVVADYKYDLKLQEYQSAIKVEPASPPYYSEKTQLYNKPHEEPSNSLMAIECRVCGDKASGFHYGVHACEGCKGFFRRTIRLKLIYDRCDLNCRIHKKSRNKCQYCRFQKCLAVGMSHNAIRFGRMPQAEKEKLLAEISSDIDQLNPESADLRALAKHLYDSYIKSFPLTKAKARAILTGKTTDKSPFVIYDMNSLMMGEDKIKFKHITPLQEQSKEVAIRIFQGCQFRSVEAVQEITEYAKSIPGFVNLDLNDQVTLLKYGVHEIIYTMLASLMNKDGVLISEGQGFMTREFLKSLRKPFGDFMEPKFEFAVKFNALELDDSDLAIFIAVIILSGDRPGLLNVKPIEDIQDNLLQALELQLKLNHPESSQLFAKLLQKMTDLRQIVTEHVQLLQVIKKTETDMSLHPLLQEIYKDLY
In short: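 GeneBLAzer PPARg UAS-bla HEK293H cells, 5 h post-plating, exposed to compounds 17 h at 37C. LiveBLAzer B/G FRET substrate added for 1 h at room temperature; beta-lactamase reporter read by fluorescence intensity.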

[4] = qHTS assay to identify small molecule antagonists of the peroxisome proliferator-activated receptor gamma (PPARg) signaling pathway - cell viability counter screen (AID 743194); also: nearly all actives have a fitted effect of over 55% in size
In short: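 Cytotoxicity counter screen in PPARg-bla HEK293H cells, same wells as reporter assay. Compounds plus 50 nM rosiglitazone (final) for 17 h at 37 C, then viability read by CellTiter-Glo luminescence.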

[5] = qHTS assay for small molecule activators of the heat shock response signaling pathway - cell viability counter screen (AID 743209); also: nearly all actives have a fitted effect of over 50% in size
In short: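 Cytotoxicity counter screen run in the same wells as the heat-shock bla reporter assay: HeLa HSE-bla cells, 5 h compound exposure at 37 C, viability read by CellTiter-Glo luminescence.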

[6] = qHTS assay to identify small molecule agonists of the peroxisome proliferator-activated receptor delta (PPARd) signaling pathway - cell viability counter screen (AID 743211); also: nearly all actives have a fitted effect of over 55% in size
In short: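 PPARd-bla HEK293H cells (3000/well) were pre-incubated 5 h at 37 C, then exposed to compound for 17 h at 37 C. After 2 h with LiveBLAzer substrate, CellTiter-Glo was added to the same wells; luminescence read after 30 min at room temperature.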

[7] = target: Peroxisome proliferator-activated receptor delta (Homo sapiens) (UniProt Q03181); assay: qHTS assay to identify small molecule agonists of the peroxisome proliferator-activated receptor delta (PPARd) signaling pathway (AID 743212; calls by dose curve)
Chain of Peroxisome proliferator-activated receptor delta (Homo sapiens) (Q03181 whole entry, looked up): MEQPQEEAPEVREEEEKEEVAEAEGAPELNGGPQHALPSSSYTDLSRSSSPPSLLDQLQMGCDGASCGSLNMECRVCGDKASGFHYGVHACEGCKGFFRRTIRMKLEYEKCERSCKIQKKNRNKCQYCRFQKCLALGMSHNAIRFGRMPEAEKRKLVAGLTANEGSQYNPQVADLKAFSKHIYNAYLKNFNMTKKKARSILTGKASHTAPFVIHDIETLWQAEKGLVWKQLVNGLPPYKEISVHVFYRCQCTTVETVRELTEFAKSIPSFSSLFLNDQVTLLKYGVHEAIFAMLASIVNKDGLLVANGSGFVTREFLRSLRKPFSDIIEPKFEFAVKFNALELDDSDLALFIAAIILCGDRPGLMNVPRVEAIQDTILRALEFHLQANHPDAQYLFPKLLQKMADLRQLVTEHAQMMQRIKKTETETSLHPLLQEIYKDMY
In short: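 Read-out: beta-lactamase FRET fluorescence after 2 h room-temperature incubation with LiveBLAzer B/G substrate. Cells were HEK293H carrying a UAS-bla reporter for PPARd, treated at 37 C with DMSO-dissolved compounds.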

[8] = qHTS assay to identify small molecule antagonists of the peroxisome proliferator-activated receptor delta (PPARd) signaling pathway - cell viability counter screen (AID 743213); also: nearly all actives have a fitted effect of over 50% in size
In short: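 HEK293H PPARd UAS-bla cells, 5 h pre-incubation, compound + L165041 300 nM final, 17 h 37 C; B/G FRET substrate 2 h RT; then CellTiter-Glo 30 min RT, luminescence.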

[9] = qHTS assay to identify small molecule agonists of the farnesoid-X-receptor (FXR) signaling pathway - cell viability counter screen (AID 743218); also: nearly all actives have a fitted effect of over 45% in size
In short: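 Viability counter screen in the same wells: CellTiter-Glo luminescence, 30 min room-temperature incubation, measured after the beta-lactamase read. Cells were GeneBLAzer FXR-UAS-bla HEK 293T, compound-treated 16 h at 37C.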

[10] = qHTS assay to identify small molecule antagonists of the farnesoid-X-receptor (FXR) signaling pathway - cell viability counter screen (AID 743221; active = well fitted cell-killing curve with a large enough effect in the repeat runs, not every such curve was filed as active; also: nearly all actives have a fitted effect of over 50% in size)
In short: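 GeneBLAzer FXR-UAS-bla HEK 293T cells, compound plus chenodeoxycholic acid (50 uM final), 16 h at 37 C. CellTiter-Glo added to the same wells after the beta-lactamase read; luminescence read after 30 min at room temperature as viability.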

[11] = target: Vitamin D3 receptor (Homo sapiens) (UniProt P11473); assay: qHTS assay to identify small molecule agonists of the vitamin D receptor (VDR) signaling pathway (AID 743222; calls by dose curve)
Chain of Vitamin D3 receptor (Homo sapiens) (P11473 whole entry, looked up): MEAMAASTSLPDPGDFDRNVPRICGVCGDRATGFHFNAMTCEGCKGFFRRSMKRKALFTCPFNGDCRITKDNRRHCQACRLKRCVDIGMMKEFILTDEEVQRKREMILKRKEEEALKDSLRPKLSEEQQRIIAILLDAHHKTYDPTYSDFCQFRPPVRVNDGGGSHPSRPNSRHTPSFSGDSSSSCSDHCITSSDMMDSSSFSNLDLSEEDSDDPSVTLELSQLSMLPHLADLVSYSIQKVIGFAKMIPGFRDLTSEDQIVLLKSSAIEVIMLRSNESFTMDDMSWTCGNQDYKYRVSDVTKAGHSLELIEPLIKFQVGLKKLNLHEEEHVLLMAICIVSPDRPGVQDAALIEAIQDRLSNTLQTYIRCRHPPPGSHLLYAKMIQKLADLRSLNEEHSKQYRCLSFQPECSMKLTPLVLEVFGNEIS
In short: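 Agonist mode, beta-lactamase reporter: fluorescence from LiveBLAzer B/G FRET substrate (2 h, room temperature) read after 16 h compound treatment at 37 C of VDR-bla cells, which were pre-incubated 4 h after seeding.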

[12] = target: Peroxisome proliferator-activated receptor gamma (Homo sapiens) (UniProt P37231); assay: qHTS assay to identify small molecule agonists of the peroxisome proliferator-activated receptor gamma (PPARg) signaling pathway (AID 743094; active = well fitted activation curve with a large enough effect in the signal ratio in the repeat runs, not every such curve was filed as active; the % refers to the signal ratio)
In short: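 Agonist activity was taken from a beta-lactamase reporter (FRET substrate, 1 h at room temperature) in HEK293H cells carrying a PPARg UAS-bla construct. Compounds in DMSO were incubated 17 h at 37C after a 5 h cell pre-incubation.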

[13] = qHTS assay for small molecule agonists of the antioxidant response element (ARE) signaling pathway - cell viability counter screen (AID 743203; calls by dose curve; also: nearly all actives have a fitted effect of over 55% in size)
In short: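 Viability counter screen: CellTiter-Glo luminescence, read after 30 min at room temperature, in ARE-bla HepG2 wells. Compound exposure lasted 16 h at 37C/5% CO2, following a 5 h pre-incubation of the cells after plating.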

[14] = qHTS assay for small molecule activators of the heat shock response signaling pathway (AID 743210; active = well fitted activation curve with a large enough effect in the signal ratio in the repeat runs, with a control signal flat, not every such curve was filed as active; the % refers to the signal ratio;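 also: HeLa cells with beta-lactamase reporter driven by heat shock elements; series mostly up to about 63 µM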)
In short: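 Beta-lactamase reporter read-out: FRET substrate fluorescence after 2.5 h at RT, following 5 h compound treatment at 37 C of HeLa cells carrying HSE-driven bla reporter; quantitative HTS format.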

[15] = target: Vitamin D3 receptor (Homo sapiens) (UniProt P11473); assay: qHTS assay to identify small molecule antagonists of the vitamin D receptor (VDR) signaling pathway (AID 743223; active = well fitted inhibition curve with a large enough effect in the signal ratio in the repeat runs, not every such curve was filed as active; the % refers to the signal ratio)
In short: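 VDR-bla cells were treated with compound plus 3 nM final 1alpha,25-dihydroxyvitamin D3 for 16 h at 37C. Beta-lactamase reporter read by B/G FRET substrate fluorescence after 2 h at room temperature. qHTS format.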

[16] = qHTS assay for small molecule agonists of the antioxidant response element (ARE) signaling pathway (AID 743202; active = well fitted activation curve with a large enough effect in the signal ratio in the repeat runs, not every such curve was filed as active; the % refers to the signal ratio)
In short: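 HepG2 ARE-bla reporter line, 2,000 cells/well; 5 h preincubation 37 C/5% CO2; compound (DMSO) 16 h 37 C; B/G FRET substrate 2 h RT; fluorescence intensity.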

[17] = target: Peroxisome proliferator-activated receptor delta (Homo sapiens) (UniProt Q03181); assay: qHTS assay to identify small molecule antagonists of the peroxisome proliferator-activated receptor delta (PPARd) signaling pathway (AID 743215; active = well fitted inhibition curve with a large enough effect in the signal ratio in the repeat runs, not every such curve was filed as active; the % refers to the signal ratio;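 also: cells stimulated with agonist L165041 at 300 nM final during compound exposure; series mostly up to about 62 µM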)
In short: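 Agonist L165041 (300 nM final) added with compound to PPARd-bla HEK293H UAS-bla reporter cells; 17 h incubation at 37 C. Read-out: LiveBLAzer FRET substrate, 2 h at room temperature, fluorescence intensity.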

[18] = target: Bile acid receptor (Homo sapiens) (UniProt Q96RI1); assay: qHTS assay to identify small molecule agonists of the farnesoid-X-receptor (FXR) signaling pathway (AID 743220; active = well fitted activation curve with a large enough effect in the signal ratio in the repeat runs, not every such curve was filed as active; the % refers to the signal ratio)
Chain of Bile acid receptor (Homo sapiens) (Q96RI1 whole entry, looked up): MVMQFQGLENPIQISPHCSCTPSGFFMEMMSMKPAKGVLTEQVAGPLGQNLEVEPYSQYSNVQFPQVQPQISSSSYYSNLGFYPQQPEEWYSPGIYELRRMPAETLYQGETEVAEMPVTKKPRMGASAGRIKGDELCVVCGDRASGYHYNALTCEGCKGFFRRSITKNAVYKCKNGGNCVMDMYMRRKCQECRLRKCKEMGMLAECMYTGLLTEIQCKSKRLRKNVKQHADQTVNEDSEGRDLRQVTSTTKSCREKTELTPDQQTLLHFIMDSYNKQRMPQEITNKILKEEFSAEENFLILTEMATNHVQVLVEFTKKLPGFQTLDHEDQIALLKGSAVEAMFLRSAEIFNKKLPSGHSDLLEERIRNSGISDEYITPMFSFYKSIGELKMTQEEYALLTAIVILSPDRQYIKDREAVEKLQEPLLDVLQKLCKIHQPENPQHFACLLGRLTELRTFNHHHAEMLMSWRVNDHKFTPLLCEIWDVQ
In short: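 FXR-UAS-bla HEK 293T cells carrying a UAS-driven beta-lactamase reporter were plated for 5 h at 37C/5% CO2, then exposed to DMSO-dissolved Tox21 10K compounds for 16 h at 37C. A LiveBLAzer B/G FRET substrate was loaded for 2 h at room temperature before fluorescence reading.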

[19] = target: Bile acid receptor (Homo sapiens) (UniProt Q96RI1); assay: qHTS assay to identify small molecule antagonists of the farnesoid-X-receptor (FXR) signaling pathway (AID 743217; active = well fitted inhibition curve with a large enough effect in the signal ratio in the repeat runs, not every such curve was filed as active; the % refers to the signal ratio)
In short: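 Antagonist mode: chenodeoxycholic acid at 50 uM final stimulates a UAS-driven beta-lactamase reporter in HEK 293T FXR-bla cells during 16 h, 37C compound exposure. Read-out is FRET substrate fluorescence after 2 h at room temperature.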
% is scaled to controls: 0 for no effect and ±100 for the full control effect.

CC(C)COC(=O)CC(C(=O)OCC(C)C)S(=O)(=O)O (stereo not given)
inactive: Potency [1] | Potency [2] | Potency [3] | outcome [4] | outcome [5] | outcome [6] | outcome [7] | outcome [8] | Potency [9] | outcome [10] | outcome [11]

COc1ccc(N=Nc2cc(C)c(N=Nc3ccc(S(=O)(=O)O)cc3)cc2OC)cc1
inactive: outcome [12] | outcome [4] | outcome [13] | outcome [5] | outcome [14] | outcome [6] | outcome [8] | Potency [9] | outcome [10] | outcome [15]
active: Potency [1] 48.6 µM | Potency [2] 48.6 µM

CCOC(=O)C(C)(C)C
inactive: Potency [1] | Potency [2] | outcome [12] | outcome [4] | Potency [16] | outcome [13] | outcome [5] | outcome [14] | outcome [8] | outcome [17] | Potency [9] | outcome [18] | outcome [10] | outcome [11] | outcome [15]

NC(=O)C1(N2CCCCC2)CCN(CCCC(=O)c2ccc(F)cc2)CC1
inactive: Potency [1] | Potency [2] | Potency [3] | outcome [4] | Potency [16] | outcome [13] | outcome [5] | outcome [14] | outcome [6] | outcome [7] | outcome [8] | outcome [17] | Potency [9] | outcome [10] | outcome [11]

O=C(O)Cc1cccc(-c2cc(CCCCCCc3ccc(O[C@H]4O[C@H](CO)[C@@H](O)[C@H](O)[C@@H]4O)c(-c4cccc(CC(=O)O)c4)c3)ccc2O[C@H]2O[C@H](CO)[C@@H](O)[C@H](O)[C@@H]2O)c1
inactive: Potency [1] | Potency [2] | outcome [12] | ratio activity, negative = inhibition [3] -5.32% [at 0.55 µM] | activation [16] -7.76% [at 0.756 µM] | viability change, negative = cytotoxic [13] -4.49% [at 0.756 µM] | activity change, negative = cytotoxicity [5] -0.941% [at 0.55 µM] | ratio activity, negative = inhibition [17] -1.95% [at 0.575 µM] | viability change, negative = cytotoxic [9] 5.41% [at 0.55 µM] | activation [18] 5.49% [at 0.55 µM] | activity change, negative = cytotoxicity [10] 0.163% [at 0.55 µM]

O=S(=O)(O)CCO
inactive: Potency [1] | Potency [2] | outcome [12] | outcome [4] | Potency [16] | outcome [13] | outcome [5] | outcome [14] | outcome [6] | outcome [7] | outcome [17] | Potency [9] | outcome [10] | outcome [11] | outcome [15]

O=C(/C=C/c1ccccc1)NCCO
inactive: Potency [1] | Potency [2] | outcome [12] | outcome [4] | Potency [16] | outcome [13] | outcome [5] | outcome [14] | outcome [6] | outcome [7] | outcome [17] | Potency [9] | outcome [10] | outcome [11] | outcome [15]

CC(C)CCCCCCOC(=O)C1CCCCC1C(=O)OCCCCCCC(C)C (stereo not given)
inactive: Potency [1] | Potency [2] | outcome [12] | outcome [4] | Potency [16] | outcome [13] | outcome [5] | outcome [6] | outcome [19] | Potency [9] | outcome [18] | outcome [10] | outcome [11] | outcome [15]

COc1cc(C=O)ccc1OC(=O)C(C)C
inactive: Potency [1] | Potency [2] | outcome [4] | Potency [16] | outcome [13] | outcome [5] | outcome [14] | outcome [7] | outcome [8] | Potency [9] | outcome [10] | outcome [11]

COc1cc2c3cc1Oc1cc(ccc1O)C[C@@H]1c4c(cc(OC)c(O)c4Oc4ccc(cc4)C[C@@H]3N(C)CC2)CC[N+]1(C)C
inactive: Potency [1] | Potency [2] | outcome [12] | outcome [4] | Potency [16] | outcome [5] | outcome [14] | outcome [6] | outcome [7] | outcome [8] | outcome [17] | outcome [18] | outcome [10] | outcome [11] | outcome [15]

Source: PubChem BioAssay (Tox21)
